Data published in PubChem BioAssay (NCI).
About 79,000 compounds went through this panel and 15% of them were active in at least one assay; those are over-represented in the sample as a whole. Activity calls are given as the source filed them. Rule as the data show it: active = growth inhibition above about 70%; inactive = the rest.

Assays:
[1] = NCI Yeast Anticancer Drug Screen. Data for the rad52 strain (AID 147);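 also: 0% = growth of vehicle-treated control cultures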; conditions: S. cerevisiae rad52 mutant growth inhibition, stronger effect = higher value
Method in brief: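 Inhibition of yeast growth, referenced to vehicle controls, was the measured output for a strain with defective DNA damage repair.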

[2] = NCI Yeast Anticancer Drug Screen. Data for the wt1 strain (AID 149);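 also: 0% = growth of vehicle-treated wt1 cultures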; conditions: S. cerevisiae wt1 strain (SPY 50644) growth inhibition, stronger effect = higher value
Method in brief: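 wt1 yeast, compound-treated; % growth inhibition vs vehicle control.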

[3] = NCI Yeast Anticancer Drug Screen. Data for the rad50EPP+ strain (AID 151);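 also: 0% = growth of vehicle-treated control cultures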; conditions: S. cerevisiae rad50 mutant strain, stronger effect = higher value
Method in brief: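 Genetically defined yeast (rad50EPP+, DNA damage repair alteration) is grown with compound, and inhibition of growth is expressed relative to vehicle-treated controls.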

[4] = NCI Yeast Anticancer Drug Screen. Data for the mgt1 strain (AID 153); conditions: S. cerevisiae mgt1 mutant growth inhibition, stronger effect = higher value
Method in brief: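 In the mgt1 strain, test compounds were added and growth inhibition was determined relative to vehicle-treated controls.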

[5] = NCI Yeast Anticancer Drug Screen. Data for the mec2-1 strain (AID 157); conditions: S. cerevisiae mec2-1 strain, stronger effect = higher value
Method in brief: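 Each compound was tested on mec2-1 yeast, a strain altered in DNA damage repair or cell cycle control. Growth inhibition is reported relative to vehicle.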

[6] = NCI Yeast Anticancer Drug Screen. Data for the rad14 strain (AID 159);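 also: 0% = growth of vehicle-treated control cultures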; conditions: S. cerevisiae rad14 strain growth inhibition, stronger effect = higher value
Method in brief: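 Test compounds were applied to a repair-deficient yeast strain. Its growth was then compared with that of cultures given vehicle alone, and inhibition was expressed relative to those controls.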

[7] = NCI Yeast Anticancer Drug Screen. Data for the sgs1 mgt1 strain (AID 161);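 also: 0% = growth of cultures given vehicle only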; conditions: S. cerevisiae sgs1 mgt1 strain, stronger effect = higher value
Method in brief: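 Inhibition of yeast growth, normalised to vehicle-treated controls, is reported for a strain bearing genetic alterations in DNA damage repair.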

[8] = NCI Yeast Anticancer Drug Screen. Data for the CLN2oe strain (AID 163);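 also: 0% = growth of vehicle-only control cultures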; conditions: S. cerevisiae CLN2oe strain, stronger effect = higher value
Method in brief: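 First, the altered yeast strain was treated with each compound; second, its growth was measured; finally, inhibition was derived by comparison with vehicle controls.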

[9] = NCI Yeast Anticancer Drug Screen. Data for the cln2 rad14 strain (AID 165);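 also: 0% = growth equal to vehicle treated cultures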; conditions: S. cerevisiae cln2 rad14 strain, stronger effect = higher value
Method in brief: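 Test compounds were added to cln2 rad14 yeast cultures; inhibition of growth was then determined by comparison with vehicle treatment.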

[10] = NCI Yeast Anticancer Drug Screen. Data for the bub3 strain (AID 167); conditions: S. cerevisiae bub3 mutant strain, stronger effect = higher value
Method in brief: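 Yeast carrying a defined mutation is treated with each compound, and growth is compared with that of vehicle-exposed cells to give inhibition.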

[11] = NCI Yeast Anticancer Drug Screen. Data for the wt2 strain (AID 169);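 also: 0% = growth of vehicle-treated yeast cultures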; conditions: S. cerevisiae wt2 strain growth inhibition, stronger effect = higher value
Method in brief: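 The panel's yeast strains carry defined changes in DNA repair or cell cycle genes. Each strain is grown with compound, and growth loss is scored relative to vehicle.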

[12] = NCI Yeast Anticancer Drug Screen. Data for the mlh1 strain (AID 171);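 also: 0% = growth of vehicle-treated control cultures of the same strain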; conditions: S. cerevisiae mlh1 strain growth inhibition, stronger effect = higher value
Method in brief: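 Inhibition values reflect reduced yeast growth in the presence of compound, referenced to vehicle controls, using a strain chosen for its alteration in DNA repair or cell cycle control.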

[13] = NCI Yeast Anticancer Drug Screen. Data for the sgs1 strain (AID 173);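 also: 0% = growth of vehicle-only control cultures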; conditions: S. cerevisiae sgs1 mutant, stronger effect = higher value
Method in brief: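 Vehicle-treated cultures served as reference for growth inhibition of a yeast strain altered in DNA damage repair or cell cycle control after compound exposure.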

[14] = NCI Yeast Anticancer Drug Screen. Data for the mlh1 rad18 strain (AID 175); conditions: S. cerevisiae mlh1 rad18 strain growth inhibition, stronger effect = higher value
Method in brief: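 Inhibition values reflect reduced growth of mutant yeast versus vehicle-treated controls following compound exposure; the mutations affect DNA damage repair.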

[15] = at 5.0 µM (retest, dose inferred, filed as 0.5)
[16] = at 50.0 µM (retest, dose inferred, filed as 5.0)

Measured: growth inhibition

N#CNC(N)=Nc1cc2ccccc2c2ccccc12
inactive: [1]; at 1.2 µM 34% | [1]; at 3.7 µM 60% | [2]; at 1.2 µM 3% | [2]; at 3.7 µM 25% | [2]; at 11.0 µM 61% | [3]; at 1.2 µM 8% | [3]; at 3.7 µM 16% | [3]; at 11.0 µM 61% | [4]; at 1.2 µM 27% | [4]; at 3.7 µM 40% | [5]; at 1.2 µM 24% | [5]; at 3.7 µM 32% | [5]; [15] 48% | [5]; at 11.0 µM 58% | [5]; at 50.0 µM 67.1% | [6]; at 1.2 µM 36% | [6]; at 3.7 µM 53% | [7]; [15] 57% | [8]; at 1.2 µM 38% | [8]; at 3.7 µM 46% | [8]; at 11.0 µM 68% | [9]; [15] 55% | [10]; at 1.2 µM 34% | [10]; at 3.7 µM 32% | [10]; [15] 40% | [10]; at 11.0 µM 67% | [11]; at 1.2 µM 17% | [11]; at 3.7 µM 12% | [11]; at 11.0 µM 62% | [12]; at 1.2 µM 31% | [12]; at 3.7 µM 50% | [13]; at 1.2 µM 20% | [13]; at 3.7 µM 58% | [14]; [15] 54%
active: [1]; at 11.0 µM 88% | [1]; at 33.0 µM 95% | [1]; at 100.0 µM 92% | [2]; at 33.0 µM 87% | [2]; at 100.0 µM 90% | [3]; at 33.0 µM 82% | [3]; at 100.0 µM 79% | [4]; at 11.0 µM 71% | [4]; at 33.0 µM 88% | [4]; at 100.0 µM 92% | [5]; at 33.0 µM 78% | [5]; [16] 96% | [5]; at 100.0 µM 82% | [6]; at 11.0 µM 85% | [6]; at 33.0 µM 95% | [6]; at 100.0 µM 93% | [7]; [16] 96% | [7]; at 50.0 µM 78.8% | [8]; at 33.0 µM 83% | [8]; at 100.0 µM 84% | [9]; [16] 90% | [9]; at 50.0 µM 91.3% | [10]; at 33.0 µM 87% | [10]; [16] 96% | [10]; at 50.0 µM 92.2% | [10]; at 100.0 µM 93% | [11]; at 33.0 µM 89% | [11]; at 100.0 µM 89% | [12]; at 11.0 µM 78% | [12]; at 33.0 µM 92% | [12]; at 100.0 µM 91% | [13]; at 11.0 µM 87% | [13]; at 33.0 µM 96% | [13]; at 100.0 µM 96% | [14]; [16] 97% | [14]; at 50.0 µM 85.7%
